In PubChem BioAssay AID2012 (Sanford-Burnham Center for Chemical Genomics, 2009):
About 2,700 (0.93%) of roughly 290,000 compounds were called active. The rule behind the calls is not given here. The full list was thinned out, with actives kept by preference.

Target: Eukaryotic translation initiation factor 4H (Homo sapiens) (UniProt Q15056)
Assay: eIF4H binding inhibition – biochemical, uHTS, fluorescence polarization, translation initiation inhibitor project, primary screen (AID 2012);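 note: calls also rest on retests at 20 µM and on dose response follow-up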
Settings: eIF4H fluorescence polarization binding assay, stronger effect = higher value

| Compound | inhibition (at 35 µM) | inhibition (confirmation average, at 20 µM) |
| --- | --- | --- |
| COc1ccc(CCNC(=O)CN(C)S(=O)(=O)c2ccc3nc(C)sc3c2)cc1OC | -3% (inactive) |  |
| O=C(O)C1CCCCC1C(=O)N1CCN(S(=O)(=O)c2ccc(F)cc2)CC1 (centres undefined) | -6.9% (inactive) |  |
| Cc1cc([N+](=O)[O-])ccc1NC(=O)C1CCCO1 (centres undefined) | -1.7% (inactive) |  |
| Cc1ccc(C)n1C(Cc1ccccc1)C(=O)O (centres undefined) | 83% (active) |  |
| Cc1ccccc1NC(=O)CCNS(=O)(=O)c1ccc2[nH]c(=O)oc2c1 | -5.4% (inactive) |  |
| O=C(OCc1cc(Cl)ccc1OC(F)F)c1cccnc1 | 54.6% (active) | 83.8% |
| O=C(CCN1C(=O)[C@@H]2Cc3ccccc3CN2C1=O)NCc1ccccc1 | -0.5% (inactive) |  |
| Cc1c(CCC(=O)O)c(=O)oc2cc3occ(-c4ccccc4)c3cc12 | 14.4% (inactive) |  |
| CCCNC(=O)CCc1c(C)nc2c(c(C)nn2-c2ccccc2)c1C | -1.8% (inactive) |  |
| CCOc1ccc(S(=O)(=O)Nc2ccc(OC)nc2)cc1 | -8.8% (inactive) |  |
| Cc1c(-c2ccccc2)cn2c1-c1ccc(C)n1CC2 | 90.6% (active) |  |
| NS(=O)(=O)c1ccc(NC(=O)COC(=O)c2ccco2)cc1 | -10.4% (active) | 80.1% |
| CN(C(=O)COC(=O)c1cc(-c2ccco2)nc2ccccc12)C1CCS(=O)(=O)C1 (centres undefined) | 87.9% (active) |  |
| Cc1nn(C)cc1S(=O)(=O)N1CCN(c2ccc(F)cc2)CC1 | 1% (inactive) |  |
| O=C(c1cccs1)N(C(=O)c1cccs1)c1ccccn1 | -8.6% (inactive) |  |
| COc1ccc2[nH]c(=O)c(-c3noc(-c4ccc(F)cc4)n3)cc2c1 | 3.8% (inactive) |  |
| CC(=O)NS(=O)(=O)c1ccccc1 | -6.2% (inactive) |  |
| O=C(NNS(=O)(=O)c1ccc(F)cc1)c1ccc([N+](=O)[O-])cc1Cl | -5.4% (inactive) |  |
| CCc1c(-c2ccccc2)nc(N)c(C#N)c1-c1cccs1 | -8.4% (inactive) |  |
| CCN(CC(=O)NCc1cccs1)C(=O)c1ccccc1F | -2.7% (inactive) |  |
| O=C(NC(=S)Nc1ccc(S(=O)(=O)N2CCOCC2)cc1)c1ccccc1[N+](=O)[O-] | 6.8% (inactive) |  |
| CC1CN(C(=O)CCC(=O)NCCCN2CCC(Cc3ccccc3)CC2)c2cc(Cl)ccc2O1 (centres undefined) | 6% (inactive) |  |
| CCOc1ccc(N(C)Cc2cc(=O)oc3ccc(OC)cc23)cc1 | 4.8% (inactive) |  |
| COc1ccc(CCN(C)C(=O)C23CC4CC(CC(Cl)(C4)C2)C3)cc1OC | -16.6% (inactive) |  |
| Cc1ccc2[nH]c3c(c2c1)CN(C(=O)CN1CCN(c2ccccc2)CC1)CC3 | 76.8% (active) |  |
| C#CCOc1ccccc1/C=C1/C(=O)ON=C1C | -20.1% (inactive) |  |
| O=C(Nc1nnc(SCc2ccccc2)s1)c1ccco1 | 6% (inactive) |  |
